Screens deposited in PubChem BioAssay by National Center for Advancing Translational Sciences (NCATS).
Tau fibril ThT: blocks human tau fibril formation measured by thioflavin T; recombinant tau K18 P301L, heparin-induced fibrillization, ThT fluorescence; Potency, µM (doses to about 57.4 µM), actives largely listed as inhibitors; 270,000 tested, 2.1% active; note: nearly all actives have a fitted effect of over 55% in size
Target sequence (P10636 561-689 P618L limits assumed): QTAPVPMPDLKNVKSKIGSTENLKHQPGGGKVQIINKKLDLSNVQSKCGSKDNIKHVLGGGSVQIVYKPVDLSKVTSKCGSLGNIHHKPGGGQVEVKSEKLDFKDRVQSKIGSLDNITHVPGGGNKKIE
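Recombinant human tau K18 fragment […] carrying P301L, 15 uM unlabeled plus 0.24 uM Alexa 594-labeled, was fibrillized with 20 uM heparin in 100 mM sodium acetate pH 7 for 6 hr at 37 C; 30 uM ThT fluorescence read after 1 hr.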
Coupling enz: counter-screen for Giardia aldolase inhibitors: coupling enzyme system. 290,000 tested, 0.67% active. coupling enzyme system counterscreen, AmpLite Red fluorescence. activity change, negative = inhibition, % at 58.2 µM, hits read low. AID 2472; in the data active = activity change below about -30%
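Activity here indicates interference with the coupling reaction, not aldolase inhibition. Compounds at 57.5 uM final met coupling enzymes for 10 min at RT; substrate and AmpLite Red detection followed, with a 525/598 nm fluorescence read after 20 min.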
Sfp inh: Sfp phosphopantetheinyl transferase inhibition. Potency, µM, usual class: inhibitors. 310,000 tested, 3.5% active. Biochemical Sfp PPTase activity, qHTS. Q9F4F7;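 note: the enzyme is Sfp with the accession as filed and its product quenches rhodamine fluorescence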
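Sfp 15 nM + cpd, 15 min RT; start w/ rhodamine-CoA 5 uM, BHQ-2-YbbR 12.5 uM (final); 50 mM Hepes pH 7.6, 10 mM MgCl2, 0.01% NP-40, 0.01% BSA; read 525/598 nm at 0 and 30 min.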
Tau fluor counter: counter-screen for tau fibril formation inhibitors; 280,000 tested, 0.93% active; Potency, µM (doses to about 57.7 µM); tau K18 P301L Alexa594 fluorescence, heparin fibrillization; note: nearly all actives have a fitted effect of over 55% in size
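Human tau K18 P301L (15 uM unlabeled, 0.24 uM Alexa 594-labeled) in 100 mM sodium acetate pH 7 with 20 uM heparin, 6 hr at 37 C. ThT 30 uM added, 1 hr ambient; Alexa 594 FP and total fluorescence read at 555/632 nm.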
Tau FP inhib: inhibitors of human tau fibril formation | K18 P301L tau heparin fibrillization, Alexa594 FP, 6 h | 280,000 tested, 0.39% active | P10636 | Potency, µM (series often up to 57.7 µM), most hits filed as inhibitors; note: nearly all actives have a fitted effect of over 55% in size
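Human K18 P301L fragment (15 uM unlabeled plus 0.24 uM Alexa 594-labeled) in 100 mM sodium acetate pH 7 with compound, aggregation induced by 20 uM heparin for 6 hr at 37 C. ThT (30 uM) added for 1 hr, then Alexa 594 FP read.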
Large screens that a line does not name were inactive; ! = not confirmed by another sample; [ ] = another dose, or the depositor's remark. This is a sample that favours compounds with a hit; in the whole collection about 5.2% have one here. Unless noted, calls come from the whole dose curve; as a rule, active = well fitted curve in the direction sought with a large enough effect; inconclusive = small, poorly fitted or top-dose-only effect, or another doubt; inactive = no such curve, though single readings can be large; an effect the other way counts as inactive or inconclusive.

CN(C)S(=O)(=O)N1CCC(n2c(C(F)(F)F)nc3cccnc32)CC1	none (no result: Coupling enz, Sfp inh)
S=c1nc(-c2cccc(Cl)c2)[nH][nH]1	Sfp inh inconclusive
CC(C)(C)c1ccc(C(=O)N2CCNCC2)cc1	none
COC(=O)c1ccccc1NC(=O)CN(c1ccccc1OC)S(C)(=O)=O	none (no result: Coupling enz, Sfp inh)
Cc1c(N2C(=O)/C(=C3/C(=O)N(C)c4ccccc43)SC2=S)c(=O)n(-c2ccccc2)n1C	Tau fibril ThT inconclusive
CCn1c2ccccc2c2cc(/C=N/n3c(C)nnc3C)ccc21	Sfp inh 50µM
CCOc1ccc(-n2cc(-c3ccccc3)c3c(NCCc4ccccc4)ncnc32)cc1	Tau fibril ThT inconclusive (no result: Coupling enz, Sfp inh)
C=CCn1c(SCC(=O)c2ccc(CNC(C)=O)o2)nc2scc(C3CC3)c2c1=O	Tau fibril ThT inconclusive, Sfp inh 45µM
COc1ccc(CN2CCN(Cc3ccc(Br)cc3)CC2)c(OC)c1OC	Sfp inh 79.4µM (no result: Tau fibril ThT, Tau fluor counter, Tau FP inhib)
CC(C)Oc1ccc(OCCNC2CCCC2)cc1	Sfp inh 50µM
Cc1cccc(NC(=O)CSc2nc(=O)n(CCN3CCOCC3)c3c2CCC3)c1C	none (no result: Coupling enz, Sfp inh)
N#Cc1cccc(CS(=O)(=O)c2nnnn2C2CCCCC2)c1	none
Cc1snc(SCC(=O)c2ccc(Cl)cc2)c1C#N	Tau fibril ThT inconclusive, Sfp inh 28µM, Tau fluor counter inconclusive, Tau FP inhib inconclusive
Cc1ccc(NC(=O)CSCC(=O)Nc2ncc3c(n2)CC(c2ccco2)CC3=O)cc1 (stereo not drawn)	Tau fibril ThT inconclusive, Sfp inh 14.1µM
COC(=O)c1cc2sc(Cl)cc2n1Cc1nc(-c2ccccc2)oc1C	Sfp inh 79µM
Oc1ccc(/C=N/N(Cc2ccccc2)c2ccccc2)c(O)c1O	Tau fibril ThT 28µM, Sfp inh 56µM, Tau fluor counter 28µM[quencher], Tau FP inhib inconclusive
Cc1ccc(S(=O)(=O)NN2C(=O)/C(=C/c3cccc(F)c3)SC2=S)cc1	none (no result: Tau fibril ThT, Tau fluor counter, Tau FP inhib)
CN(C)/N=C/C=C1\CCC/C(=C/c2cccs2)C1=O	Tau fibril ThT 0.63µM
COc1ccc(CNC(=O)c2cc(-c3ccc(Cl)cc3)n[nH]2)cc1	Tau FP inhib inconclusive (no result: Coupling enz, Sfp inh)
O=c1c(-c2ccccc2)nc2cnc(N3CCNCC3)nc2n1-c1ccccc1	none (no result: Tau fibril ThT, Tau fluor counter, Tau FP inhib)
COc1ccc(/C=C2\CC/C(=C\c3ccc(OC)c(OC)c3)C2=O)cc1OC	Tau fibril ThT inconclusive
COc1ccc(C(OCCN2CCC[C@H](C(=O)O)C2)(c2ccc(OC)cc2)c2ccc(OC)cc2)cc1	none (no result: Tau fibril ThT, Tau fluor counter, Tau FP inhib)
CCc1ccc(-n2c(SCc3ccccc3C)nc3[nH]ncc3c2=O)cc1	none (no result: Coupling enz, Sfp inh)
Cc1ccc(OCc2nn3c(-c4ccco4)nnc3s2)cc1	Tau fibril ThT inconclusive
CC(=O)c1ccccc1NC(=O)COC(=O)c1ccccc1NC(=O)c1ccccc1	Sfp inh 28µM
Cc1cc(C)c(NC(=O)c2cc3c(=O)n4ccccc4nc3n2C)c(C)c1	none (no result: Coupling enz, Sfp inh)
Brc1cc2[nH]cnc2c2ccccc12	Tau fibril ThT inconclusive, Coupling enz -39.2, Sfp inh inconclusive, Tau fluor counter inconclusive
CC1(C)Cc2nc3sc(C(=O)NCCCO)c(N)c3cc2CO1	Sfp inh 79.4µM
O=C(Nc1ccc(Cl)c(Cl)c1)Nc1nnc(CSc2ccccc2)s1	Tau FP inhib 3.55µM
Cc1ccc(-c2nnc3ccccc3c2C(=O)Nc2ccc(C)c(F)c2)cc1	none (no result: Coupling enz, Sfp inh)
COc1ccc(N/C=C/c2nc(SC)nnc2C)cc1	Tau fibril ThT 3.2µM
O=C1/C(=N\S(=O)(=O)c2cccs2)C([n+]2ccc(CCCc3ccccc3)cc2)=C([O-])c2ccccc21	Tau fibril ThT 2.8µM, Coupling enz -35, Tau fluor counter inconclusive
N#Cc1cc2c([nH]c1=S)CCCC2	Tau fibril ThT inconclusive, Sfp inh 11µM
CCN1/C(=C/c2cc[n+](CCCS(=O)(=O)[O-])c3ccccc23)Sc2ccccc21	Tau fibril ThT inconclusive
CN1CCc2c(sc3c2C(=O)NC(c2cn(Cc4ccccc4)c4ccccc24)N3)C1 (stereo not drawn)	Tau fibril ThT 18µM, Tau FP inhib inconclusive
CCOC(=O)C1CCN(C2=C(NS(=O)(=O)c3ccc(Cl)cc3)C(=O)c3ccccc3C2=O)CC1	Tau fibril ThT inconclusive, Tau fluor counter inconclusive
C#CCSc1nc(-c2cccs2)ccc1C#N	Tau FP inhib inconclusive
S=c1nc(-c2cc(Cl)ccc2Cl)[nH][nH]1	Sfp inh 50µM
CCOc1ccccc1NC(=O)C(CC(C)C)NS(=O)(=O)c1ccc2c(c1)CCN2C(C)=O (stereo not drawn)	none (no result: Coupling enz, Sfp inh)
Cc1ccc(C(=O)CSc2nsc(C)c2C#N)cc1	Tau fibril ThT inconclusive, Sfp inh 20µM
CCOC(=S)SCC(=O)Nc1nc(C)c(C)s1	Tau fibril ThT inconclusive, Sfp inh 56.2µM
CC(=O)c1ccc(OCC(O)CN2CCN(Cc3ccc4c(c3)OCO4)CC2)cc1 (stereo not drawn)	Sfp inh 89µM!
O=C(Nc1cccc(Cl)c1)Nc1nccs1	Sfp inh 50µM, Tau fluor counter inconclusive, Tau FP inhib inconclusive
COc1cc(/C=N/Nc2nc(=O)[nH]nc2C)cc([N+](=O)[O-])c1O	Tau fibril ThT 14µM, Sfp inh 56µM
CSc1sc2ccccc2[n+]1CCCS(=O)(=O)[O-]	Tau fibril ThT inconclusive, Sfp inh 18µM
COc1cc(NC(=O)c2noc3c2CC(C(C)(C)C)CC3)cc(OC)c1OC (stereo not drawn)	Tau fibril ThT inconclusive, Tau fluor counter inconclusive (no result: Coupling enz, Sfp inh)
NC(=S)Nc1cccc2cnccc12	none
O=c1[nH]c2ccc(Cl)cc2c(-c2ccccc2)c1CN1CCOCC1	Tau fibril ThT inconclusive
CCc1ccc2[nH]c(=O)c(CN(Cc3ccccc3)Cc3nnnn3Cc3ccco3)cc2c1	Sfp inh 18µM
O=S(=O)(Nc1cccc2ncccc12)c1cccs1	Coupling enz -38
COc1ccc(CNC(=O)CSc2nc(-c3ccccc3)cc(-c3cccs3)c2C#N)cc1	none
Cc1nc2c(ccc3c2ccc2nc(C)sc23)s1	none
Cc1cc(C)n(-c2nnc(N3CCN(c4ccc(F)cc4)CC3)nn2)n1	Tau fibril ThT 13µM
Cc1cc(-c2ccccc2)nc2c(Br)c(=O)[nH]n12	Tau fibril ThT 10µM, Tau FP inhib inconclusive
O=C1/C(=C/c2cccs2)COc2ccccc21	Tau fibril ThT inconclusive
CCCCCCCCCCOCC(O)CN (stereo not drawn)	none (no result: Tau fibril ThT, Coupling enz, Tau fluor counter, Tau FP inhib)
